# Measurements taken from PubChem BioAssay (NCATS).
# Results filed as inconclusive are left out. Active and inactive are the calls of the source. Calls follow the shape of the dose curve; as a rule, active = well fitted inhibition curve with a large enough effect; inconclusive = small, poorly fitted or top-dose-only effect; inactive = flat fitted curve, though single readings scatter.
# Assays:
# Assay in all cases: qHTS profiling for inhibitors of Plasmodium falciparum proliferation (AID 504749); also: nearly all actives have a fitted effect of over 60% in size
# CP262 = settings: P. falciparum in erythrocytes, SYBR Green DNA, 72 h; series mostly up to 28.7 µM
# Summary of the method: (§1)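 Parasite proliferation within erythrocytes, 72 h exposure. Endpoint: SYBR Green I fluorescence after overnight lysis at room temperature. Controls: 0.29 uM artemisinin, DMSO.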
# CP265 = settings: P. falciparum in erythrocytes, SYBR Green DNA, 72 h; series mostly up to 12.8 µM
# Summary of the method: as §1
# CP268 = settings: P. falciparum in erythrocytes, SYBR Green DNA, 72 h; series mostly up to 28.7 µM
# Summary of the method: as §1
# CP269 = settings: P. falciparum in erythrocytes, SYBR Green DNA, 72 h; series mostly up to 28.7 µM
# Summary of the method: as §1
# CP286 = settings: P. falciparum in erythrocytes, SYBR Green DNA, 72 h; series mostly up to 28.7 µM
# Summary of the method: as §1
# CP291 = settings: P. falciparum in erythrocytes, SYBR Green DNA, 72 h; series mostly up to 28.7 µM
# Summary of the method: as §1
# CP297 = settings: P. falciparum in erythrocytes, SYBR Green DNA, 72 h; series mostly up to 28.7 µM
# Summary of the method: as §1
# CP305 = settings: P. falciparum in erythrocytes, SYBR Green DNA, 72 h; series mostly up to 28.7 µM
# Summary of the method: as §1
# CP315 = settings: P. falciparum in erythrocytes, SYBR Green DNA, 72 h; series mostly up to 28.7 µM
# Summary of the method: as §1
# CP325 = settings: P. falciparum in erythrocytes, SYBR Green DNA, 72 h; series mostly up to 28.7 µM
# Summary of the method: as §1
# CP329 = settings: P. falciparum in erythrocytes, SYBR Green DNA, 72 h; series mostly up to 28.7 µM
# Summary of the method: as §1
# CP335 = settings: P. falciparum in erythrocytes, SYBR Green DNA, 72 h; series mostly up to 12.8 µM
# Summary of the method: as §1
# DFO2036 = settings: P. falciparum in erythrocytes, SYBR Green DNA, 72 h; series mostly up to 28.7 µM
# Summary of the method: as §1
# DIV14 = settings: P. falciparum in erythrocytes, SYBR Green DNA, 72 h; series mostly up to 28.7 µM
# Summary of the method: as §1
# DIV30 = settings: P. falciparum in erythrocytes, SYBR Green DNA, 72 h; series mostly up to 28.7 µM
# Summary of the method: as §1
# Dd2 = settings: P. falciparum in erythrocytes, SYBR Green DNA, 72 h; series mostly up to 28.7 µM
# Summary of the method: as §1
# ECU = settings: P. falciparum in erythrocytes, SYBR Green DNA, 72 h; series mostly up to 28.7 µM
# Summary of the method: as §1
# FAB9 = settings: P. falciparum in erythrocytes, SYBR Green DNA, 72 h; series mostly up to 28.7 µM
# Summary of the method: as §1
# GB4 = settings: P. falciparum in erythrocytes, SYBR Green DNA, 72 h; series mostly up to 28.7 µM
# Summary of the method: as §1
# HB3 = settings: P. falciparum in erythrocytes, SYBR Green DNA, 72 h; series mostly up to 28.7 µM
# Summary of the method: as §1
# ICS = settings: P. falciparum in erythrocytes, SYBR Green DNA, 72 h; series mostly up to 28.7 µM
# Summary of the method: as §1
# JCK = settings: P. falciparum in erythrocytes, SYBR Green DNA, 72 h; series mostly up to 28.7 µM
# Summary of the method: as §1
# N140 = settings: P. falciparum in erythrocytes, SYBR Green DNA, 72 h; series mostly up to 28.7 µM
# Summary of the method: as §1
# P93_24 = settings: P. falciparum in erythrocytes, SYBR Green DNA, 72 h; series mostly up to 28.7 µM
# Summary of the method: as §1
# P94_40 = settings: P. falciparum in erythrocytes, SYBR Green DNA, 72 h; series mostly up to 28.7 µM
# Summary of the method: as §1
# PAD = settings: P. falciparum in erythrocytes, SYBR Green DNA, 72 h; series mostly up to 28.7 µM
# Summary of the method: as §1
# PC26 = settings: P. falciparum in erythrocytes, SYBR Green DNA, 72 h; series mostly up to 28.7 µM
# Summary of the method: as §1
# TAB109 = settings: P. falciparum in erythrocytes, SYBR Green DNA, 72 h; series mostly up to 12.8 µM
# Summary of the method: as §1
# TAB113 = settings: P. falciparum in erythrocytes, SYBR Green DNA, 72 h; series mostly up to 28.7 µM
# Summary of the method: as §1
# TAB165 = settings: P. falciparum in erythrocytes, SYBR Green DNA, 72 h; series mostly up to 28.7 µM
# Summary of the method: as §1
# W2 = settings: P. falciparum in erythrocytes, SYBR Green DNA, 72 h; series mostly up to 12.8 µM
# Summary of the method: as §1
# Potency is read from the fitted curve at half-maximal effect.
smiles,measurement,setting,value
O=[As]O[As]=O (stereo unspecified),Potency,CP262,inactive
same,Potency,CP265,12.6 µM (active)
same,Potency,CP268,15.1 µM (active)
same,Potency,CP269,6.01 µM (active)
same,Potency,CP286,8.91 µM (active)
same,Potency,CP291,6.75 µM (active)
same,Potency,CP297,9.53 µM (active)
same,Potency,CP305,8.49 µM (active)
same,Potency,CP315,13.5 µM (active)
same,Potency,CP325,6.75 µM (active)
same,Potency,CP329,15.1 µM (active)
same,Potency,CP335,7.57 µM (active)
same,Potency,DFO2036,12.6 µM (active)
same,Potency,DIV14,6.01 µM (active)
same,Potency,DIV30,8.49 µM (active)
same,Potency,Dd2,7.94 µM (active)
same,Potency,ECU,8.91 µM (active)
same,Potency,FAB9,11.2 µM (active)
same,Potency,GB4,8.49 µM (active)
same,Potency,HB3,11.2 µM (active)
same,Potency,ICS,7.08 µM (active)
same,Potency,JCK,11.2 µM (active)
same,Potency,N140,7.94 µM (active)
same,Potency,P93_24,5.01 µM (active)
same,Potency,P94_40,7.08 µM (active)
same,Potency,PAD,8.91 µM (active)
same,Potency,PC26,15.1 µM (active)
same,Potency,TAB109,7.08 µM (active)
same,Potency,TAB113,7.94 µM (active)
same,Potency,TAB165,6.31 µM (active)
same,Potency,W2,4.26 µM (active)
